Consider 38 compounds from PubChem BioAssay AID1076 (NMMLSC, 2008).

Calls of active or inactive are those of the source.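 How the source made its calls: active means cell event count below 40, meaning activity score above 60 where score is 100 minus count; inactive means the rest.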

The nature of one assay: cytotoxicity in LNCaP prostate cells – cell-based, cell event count, single point, cytotoxicity control for prostate differentiation activator project, confirmation (AID 1076).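 Further: counts scatter-gated live cells after medium removal discards detached dead cells.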 The note with it: LNCaP cell loss, flow cytometry event count, 4 d; at 100 µM; stronger effect = lower value. Background: In flow cytometry, cells or beads pass a laser one at a time.
As to `Cc1oc(-c2ccc(Cl)cc2)nc1CN1CCCC(C(=O)N2CCN(C(=O)c3ccco3)CC2)C1` (stereo not given), the cell event count was 19 (inactive).

Take `O=C(CCN1C(=O)COc2ccccc21)NCCCN1CCN(c2ccccc2F)CC1`: the cell event count is 186 (inactive).

`C=CCn1c(=N)n(CC(O)COc2ccccc2OC)c2ccccc21` (stereo not given): the cell event count is 29 (inactive).

For the compound `O=C(NCCCN1CCN(c2ccccc2F)CC1)C1CCN(S(=O)(=O)c2cccs2)CC1`, the cell event count is 44 (inactive).

As to `CCN1CCN(c2ncc(C(=O)Nc3cc(Cl)c(OC)cc3OC)c3ccccc23)CC1`, the cell event count was 41 (inactive).

`CC(C)(C)OC(=O)N1CCC(C(=O)N2CCCCCC2)CC1`: the cell event count was 223 (inactive).

Consider `Cc1cc(C)c2c(=O)n(CC(=O)NCCCN3CCN(c4ccccc4F)CC3)sc2n1`, for which the cell event count was 15 (inactive).

For the compound `CCOC(=O)c1ccc(-c2n[nH]c(=O)c3ccccc23)cc1`, the cell event count is 345 (inactive).

For `COCCn1cc(C(=O)N2CCCC(C)C2)c2c3ccccc3n(C)c2c1=O` (stereo not given), the cell event count was 180 (inactive).

As to `O=C(COc1ccc(S(=O)(=O)N2CCCC2)cc1Cl)NC1CC1`, the cell event count is 355 (inactive).

`Cn1c(C(=O)NCCC2=CCCCC2)cc2c(=O)n3ccccc3nc21`: the cell event count is 191 (inactive).

Consider `Cc1cccc(-c2nc(CN3CCCC(C(=O)NC4CCCCC4)C3)c(C)o2)c1` (stereo not given), for which the cell event count was 28 (inactive).

Consider `c1ccc(CSc2nnc(-c3cccs3)n2Cc2ccco2)cc1`, for which the cell event count is 55 (inactive).

Regarding `O=C(NCC(c1cccnc1)N1CCOCC1)c1cccc(Cl)c1` (stereo not given), the cell event count is 175 (inactive).

Turning to `CCOc1ccc(-n2cc(C(=O)N3CCC(C)CC3)c3cc(OC)c(OC)cc3c2=O)cc1`, the cell event count was 202 (inactive).

Take `Cc1cc(N2CCN(C)CC2)nc2ccc(NC(=O)c3ccc(Br)o3)cc12`: the cell event count was 4 (inactive).

Consider `CCC(C(=O)Nc1ccccc1OC)n1c(C(=O)OC)cc2ccsc21` (stereo not given), for which the cell event count is 41 (inactive).

Regarding `CCn1c(=O)cc(SCC(=O)NCCCN2CCN(c3ccc(F)cc3)CC2)c2ccccc21`, the cell event count was 14 (inactive).

For `Cc1cc2c(=O)n(CC(=O)N3CCN(c4ccccc4)CC3)cnc2s1`, the cell event count is 184 (inactive).

Take `COc1ccc2c(c1)CCc1c(C(=O)Nc3cc(C)n(Cc4ccc(Cl)cc4)n3)noc1-2`: the cell event count was 43 (inactive).

As to `Nc1ccc(-n2ccnc2)cc1`, the cell event count was 173 (inactive).

On to `COc1ccc(CCNC(=O)C2CCN(Cc3nc(-c4cccc(Cl)c4)oc3C)CC2)cc1OC`, for which the cell event count is 85 (inactive).

The same assay, now with this note: LNCaP cell loss, flow cytometry event count, 4 d; event count; at 10 µM; stronger effect = lower value.
Compound `CCOC(=O)N1CCC(NC(=O)c2cc3c(-c4ccccc4F)nn(C)c3s2)CC1` showed a cell event count of 148.

For the compound `Cc1cc(=O)c2ccccc2[nH]1`, the cell event count stood at 91.

As to `CCN1C(=O)OC2(CCCCC2)C1(C)O` (stereo not given), the cell event count stood at 174.

As for `O=C(NCCCN1CCOCC1)c1cc2c(s1)CSC2`, the cell event count turned out to be 52.5.

In turn, `CC(C)(C)c1ccc(C(O)CCCN2CCC(C(O)(c3ccccc3)c3ccccc3)CC2)cc1` (stereo not given) had a cell event count of 90.

In the case of `CS(=O)(=O)c1nc(-c2cccs2)cc(C(F)(F)F)n1`, the cell event count was 61.

`CCc1nn(C(C)C(=O)N2CCc3ccccc3C2)c(=O)c2cc3occc3n12` (stereo not given) had a cell event count of 123.

Consider `Cc1oc(-c2ccc(Cl)cc2)nc1CN1CCC(C(=O)NCCCN2CCCC2=O)CC1`, for which the cell event count is 115.

Consider `Cc1ccc2c(c1)NC(=O)C(CC(=O)NCCCN1CCN(c3cc(Cl)ccc3C)CC1)O2` (stereo not given), for which the cell event count was determined as 66.

For `O=C(NCc1ccc(Cl)cc1)c1noc2c1CCCC2`, the cell event count amounted to 380.

As for `CCN(CCNC(=O)C1CCN(Cc2nc(-c3ccc(Cl)cc3)oc2C)CC1)c1ccccc1`, the cell event count stood at 391.

The compound `COc1ccc(S(=O)(=O)Nc2ccc(F)c(Cl)c2)cc1OC` yielded a cell event count of 144.

Turning to `CCOC(=O)c1c(NCc2ccc3c(c2)OCO3)c2ccccc2[nH]c1=O`, the cell event count amounted to 357.

Take `COc1cc(C(=O)NCc2nnc(SCC(=O)NCc3ccccc3)o2)cc(OC)c1OC`: the cell event count was determined as 134.

`Cn1nc(-c2ccc(Cl)cc2)c2cc(C(=O)NCCCN3CCCC3)sc21` had a cell event count of 104.

In turn, `CCc1ccc(-c2nc(CN3CCC(C(=O)N4CCN(c5ccccc5)CC4)CC3)c(C)o2)cc1` displayed a cell event count of 254.

Take `Cc1oc(-c2ccc(Cl)cc2)nc1CN1CCCC(C(=O)N2CCN(C(=O)c3ccco3)CC2)C1` (stereo not given): the cell event count turned out to be 120.

On to `O=C(CCN1C(=O)COc2ccccc21)NCCCN1CCN(c2ccccc2F)CC1`, for which the cell event count is 204.

The compound `C=CCn1c(=N)n(CC(O)COc2ccccc2OC)c2ccccc21` (stereo not given) registered a cell event count of 94.

`O=C(NCCCN1CCN(c2ccccc2F)CC1)C1CCN(S(=O)(=O)c2cccs2)CC1` gave a cell event count of 95.5.

The compound `CCN1CCN(c2ncc(C(=O)Nc3cc(Cl)c(OC)cc3OC)c3ccccc23)CC1` gave a cell event count of 301.

For the compound `CC(C)(C)OC(=O)N1CCC(C(=O)N2CCCCCC2)CC1`, the cell event count is 123.

Compound `Cc1cc(C)c2c(=O)n(CC(=O)NCCCN3CCN(c4ccccc4F)CC3)sc2n1` registered a cell event count of 216.

For `CCOC(=O)c1ccc(-c2n[nH]c(=O)c3ccccc23)cc1`, the cell event count came to 236.

`COCCn1cc(C(=O)N2CCCC(C)C2)c2c3ccccc3n(C)c2c1=O` (stereo not given) had a cell event count of 176.

For `O=C(COc1ccc(S(=O)(=O)N2CCCC2)cc1Cl)NC1CC1`, the cell event count came to 328.

The compound `Cn1c(C(=O)NCCC2=CCCCC2)cc2c(=O)n3ccccc3nc21` had a cell event count of 132.

Compound `Cc1cccc(-c2nc(CN3CCCC(C(=O)NC4CCCCC4)C3)c(C)o2)c1` (stereo not given) came in with a cell event count of 170.

Regarding `c1ccc(CSc2nnc(-c3cccs3)n2Cc2ccco2)cc1`, the cell event count is 122.

Compound `O=C(NCC(c1cccnc1)N1CCOCC1)c1cccc(Cl)c1` (stereo not given) returned a cell event count of 94.5.

`CCOc1ccc(-n2cc(C(=O)N3CCC(C)CC3)c3cc(OC)c(OC)cc3c2=O)cc1` yielded a cell event count of 251.

`Cc1cc(N2CCN(C)CC2)nc2ccc(NC(=O)c3ccc(Br)o3)cc12` registered a cell event count of 96.5.

Take `CCC(C(=O)Nc1ccccc1OC)n1c(C(=O)OC)cc2ccsc21` (stereo not given): the cell event count came out at 270.

The compound `CCn1c(=O)cc(SCC(=O)NCCCN2CCN(c3ccc(F)cc3)CC2)c2ccccc21` came in with a cell event count of 241.

`Cc1cc2c(=O)n(CC(=O)N3CCN(c4ccccc4)CC3)cnc2s1` registered a cell event count of 170.

In turn, `COc1ccc2c(c1)CCc1c(C(=O)Nc3cc(C)n(Cc4ccc(Cl)cc4)n3)noc1-2` yielded a cell event count of 406.

The compound `Nc1ccc(-n2ccnc2)cc1` gave a cell event count of 126.

Take `COc1ccc(CCNC(=O)C2CCN(Cc3nc(-c4cccc(Cl)c4)oc3C)CC2)cc1OC`: the cell event count came out at 338.
